From PubChem BioAssay (NCATS) come the findings set out here.

Results filed as inconclusive are left out. Where a call stands in place of a potency, no number is given. The source made the active and inactive calls. The call rests on the fitted dose curve; in most records, active means well fitted inhibition curve with a large enough effect; inconclusive means small, poorly fitted or top-dose-only effect; inactive means flat fitted curve, though single readings scatter.
Potency means the concentration at half of the fitted maximal effect.

This assay in a line: P-glycoprotein substrates identified in KB-8-5-11 adenocarcinoma cell line, qHTS therapeutic library screen (AID 1346987). Further: nearly all actives have a fitted effect of over 65% in size. To be noted: KB-8-5-11 (P-gp overexpressing) viability, CellTiter-Glo, 72 h; series mostly up to 44.5 µM. The method, boiled down:
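KB-8-5-11: colchicine-selected sub-line of KB-3-1 over-expressing P-gp; assay medium lacked colchicine. 72 h drug exposure at 37 degree C, CellTiter-Glo.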
A general note: In qHTS, concentration-response curves come from the screen itself.
Regarding `COC(=O)C1=CO[C@@H](O[C@@H]2O[C@H](CO)[C@@H](O)[C@H](O)[C@H]2O)[C@H]2[C@@H]1C=C[C@]21C=C([C@H](C)OC(=O)/C=C/c2ccc(O)cc2)C(=O)O1`, the Potency was 4.32 µM (active).

Take `CC1OC(OC2C(O)COC(O[C@@H]3[C@@H](O)[C@@H](O)[C@H](OC4C(OC(=O)[C@]56CCC(C)(C)CC5C5=CCC7[C@@]8(C)C[C@H](O)[C@H](OC9OC(CO)C(O)C(O)C9O)[C@@](C)(CO)C8[C@H](O)C[C@@]7(C)[C@]5(C)CC6)OCC(O)C4O)O[C@H]3C)C2O)C(O)C(O)C1O` (stereo partly specified): the activity change, negative = cytotoxicity was -5.97% [at 9.29 µM] (inactive).

`Cc1cc(C)c(-n2cc(C)c3c(Cl)nc(C)nc32)c(C)c1`: the Potency result is “inactive”.

`O=S(O)CO`: the Potency entry was “inactive”.

In the case of `O=C(NCCCNC(=O)c1ccc[nH]c1=O)c1cc(-c2ccccc2)on1`, the Potency entry is “inactive”.

Take `COc1cc(/C=N\NC(=O)c2ccc3c(c2)OCO3)ccc1OCc1ccccc1`: the Potency result was “inactive”.

Regarding `CCn1c(=O)c(-c2ccc(-c3cncs3)cc2Cl)cc2cnc(Nc3ccc(N4CCN(C)CC4)cc3)nc21`, the Potency was 18.4 µM (active).

As to `COc1cc2[nH]c(C)c(CCN3CCN(c4ccccc4)CC3)c2cc1OC`, the Potency entry is “inactive”.

Consider `C=C1CCC2C(C)(C(=O)O)CCCC2(C)C1CCC1=CCOC1=O` (stereo unspecified), for which the Potency result was “inactive”.

As for `CC(C)c1cc(-c2ccc(F)c3ccccc23)nc(N)n1`, the Potency entry is “inactive”.

In the case of `CC[C@H]1OC(=O)[C@H](C)[C@@H](O[C@H]2C[C@@](C)(OC)[C@@H](O)[C@H](C)O2)[C@H](C)[C@@H](O[C@H]2O[C@H](C)C[C@H](N(C)C)[C@H]2O)[C@](C)(O)C[C@@H](C)C(=O)[C@H](C)[C@@H](O)[C@]1(C)O`, the Potency result is “inactive”.

Turning to `CN[C@@H]1CCc2[nH]c3ccc(C(N)=O)cc3c2C1`, the Potency result is “inactive”.

Regarding `C=C(CCC1C(C)(O)CCC2C(C)(C)C(O)CCC12C)C(O)CO` (stereo unspecified), the Potency entry is “inactive”.

`C1=Cc2ccccc2C(=C2CCN(CCCCc3nn[nH]n3)CC2)c2ccccc21`: the Potency entry was “inactive”.

`O=C(Nc1ccc(Cl)cc1)Nc1cccc(-c2cccc(N3CCCC3)n2)c1`: the Potency is 20.6 µM (active).

As for `Cn1ccc(NC(=O)c2cc(Oc3ccc(C(=O)N4CCC4)c(F)c3)c3c(c2)OC(C)(C)C3)n1`, the Potency entry was “inactive”.

For the compound `CCOC(=O)COc1ccc2c(=O)cc(-c3ccccc3)oc2c1`, the Potency entry was “inactive”.

For `O=C(NCCN1CCC(n2c(=O)[nH]c3ccccc32)CC1)c1cc2cc(F)ccc2[nH]1`, the Potency entry was “inactive”.

As to `O=C(c1ccc(OC(F)F)c(C#Cc2ccccn2)c1)N1Cc2cccnc2C1`, the Potency entry is “inactive”.

As for `C=C1CC[C@@H]2[C@](C)(CO)[C@H](O)CC[C@@]2(C)[C@@H]1CC(=O)C1=CCOC1=O`, the Potency entry was “inactive”.

With `O=C[C@H](O)[C@@H](O)[C@H](O[C@H]1O[C@H](CO)[C@@H](O[C@H]2O[C@H](CO)[C@@H](O)[C@H](O)[C@H]2O)[C@H](O)[C@H]1O)[C@H](O)CO`, the Potency entry was “inactive”.

On to `C[C@H](CSC(=O)c1ccccc1)C(=O)N1C[C@@H](Sc2ccccc2)C[C@H]1C(=O)O`, for which the Potency entry is “inactive”.

Regarding `CCCCCCCCCCCCCCCC(=O)OCCC1CCN(CCCN2c3ccccc3Sc3ccc(S(=O)(=O)N(C)C)cc32)CC1`, the Potency entry is “inactive”.

`Cc1ccc(C)c(-c2cc(C(F)(F)F)nn2-c2ccc(S(N)(=O)=O)cc2)c1`: the Potency is 23.1 µM (active).

Consider `COc1cc(NC(=O)c2cccc(-n3cc(NC(=O)Nc4cccc(C)c4)cn3)c2)cc(OC)c1OC`, for which the Potency result was “inactive”.

`Cc1ccc(C)c(NS(=O)(=O)c2cc(C(=O)Nc3ccccc3-c3ccccc3)ccc2C)c1`: the Potency was 16.4 µM (active).
